Reference: PubChem BioAssay (NCI)
The panel holds about 83,000 compounds, 20% with a hit somewhere; the sample as a whole holds those more often.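 Treatment: one concentration, 48 hours, 96-well format. Scoring: percent growth, with anything below 10 considered active.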 A number with no mark means an inactive call. Activity calls are given as the source filed them.

What was measured:
Assay in all cases: NCI-60 one-dose screen, 48 h (100 = growth as untreated, 0 = no growth, -100 = all killed)
Conditions in all cases: 10 µM unless noted
K-562 leukemia = tested on: K-562 leukemia
MALME-3M melanoma = tested on: MALME-3M melanoma
MDA-MB-231 breast = tested on: MDA-MB-231 breast
RXF 393 renal = tested on: RXF 393 renal
SF-268 CNS = tested on: SF-268 CNS
SF-295 CNS = tested on: SF-295 CNS
SF-539 CNS = tested on: SF-539 CNS
UACC-257 melanoma = tested on: UACC-257 melanoma
M14 melanoma = tested on: M14 melanoma
HCT-15 colon = tested on: HCT-15 colon

Structure (SMILES) | growth (K-562 leukemia) | growth (MALME-3M melanoma) | growth (MDA-MB-231 breast) | growth (RXF 393 renal) | growth (SF-268 CNS) | growth (SF-295 CNS) | growth (SF-539 CNS) | growth (UACC-257 melanoma) | growth (M14 melanoma) | growth (HCT-15 colon)
Cc1ccc(C(=O)Nc2cccc(C(F)(F)F)c2)cc1Nc1nc(-c2cnccn2)nc2c1cnn2C | 3.86% (active) | -15.3% (active) | 25.3% | 78% | 81.8% | 79% | 60.6% | 26.1% | 15.7% | 81.3%
OC1CCN(CCCOc2c3ccc(Cl)cc3nc3c2oc2ccccc23)CC1 | -7.34% (active) | -81.2% (active) | -14.7% (active) | -74.3% (active) | 4.41% (active) | -23.2% (active) | -76.1% (active) | -69.2% (active) | -84.2% (active) | -31.7% (active)
CN(C)CCCNc1c2ccc(Cl)cc2nc2c1oc1ccc(Cl)cc12 | -6.56% (active) | 49.4% | -60.9% (active) | -80.8% (active) | 43.8% | -66.9% (active) | -85.8% (active) | 94.5% | -75.6% (active) | -42.4% (active)
N#Cc1nc(-c2ccccc2)oc1S(=O)(=O)N1CCN(CCc2ccccn2)CC1 | 6.82% (active) | -66.9% (active) | 38.9% | -54.7% (active) | 109% | 99.2% | 68.7% | 77% | 15.2% | -27.2% (active)
CS(=O)(=O)c1ccc(-c2nc3ccccn3c2-c2nc3ccc([N+](=O)[O-])cc3[nH]2)cc1 | 91.3% | 86% | 86.5% | 101% | 94.1% | 92.2% | 89.5% | 106% | 97.3% | 97.1%
COc1cc(OC)c(C2SCC(=O)N2Nc2ncnc3ccccc23)cc1OC (stereo not given) | 105% | 96.2% | 98.8% | 124% | 107% | 102% | 95.3% | 108% | 107% | 103%
CN(C)CCCOc1c2ccc(Cl)cc2nc2c1oc1ccccc12 | 0.751% (active) | -81.2% (active) | -7.6% (active) | -66% (active) | -9.41% (active) | -19.2% (active) | -58.9% (active) | -18.5% (active) | -84.2% (active) | -21.6% (active)
CC(C)(C)OC(=O)N1C(=O)c2c(c3c4ccccc4[nH]c3c3ccc4ccccc4c23)C1=O | 42.2% | 48.1% | 66.8% | 59% | 63.3% | 50.2% | 62.1% | 77.2% | 37.3% | 51.6%
CCOc1ccc([C@H]2C(C(=O)c3ccc(Cl)cc3)C3(N[C@@H]2c2ccccc2)C(=O)Nc2ccc(Br)cc23)cc1 (stereo not given in full) | 14.2% | 64.8% | 11% | 16.6% | 28.9% | 37.8% | 48.8% | 68.5% | 37.6% | 33.4%
COc1cccc(N2CCN(c3ncnc4c3[nH]c3ccc(F)cc34)C[C@@H]2C)c1 | -36% (active) | -26.4% (active) | -4.16% (active) | -27.1% (active) | -1.64% (active) | -14.9% (active) | -32.2% (active) | -27.6% (active) | -84.7% (active) | 18.6%
COc1cc(/C=C/C(=O)c2ccccc2)ccc1Oc1nc(NCCO)nc(N2CCOCC2)n1 | 22.9% | 93.7% | 97.1% | 105% | 103% | 99.7% | 94.2% | 95.4% | 99.3% | 90.9%
Nc1c(C(=O)Nc2ccc(C(F)(F)F)cc2)sc2nc(-c3cnccn3)cc(-c3cccs3)c12 | 35.5% | 89% | 66.2% | 25.5% | 78.6% | 78.7% | -54.1% (active) | 95.8% | 49.4% | 78.6%
O=C1Nc2cc(Cl)ccc2/C1=C\c1ccc(OCc2ccc([N+](=O)[O-])cc2)cc1 | 83.1% | 75.1% | 66.2% | 64.3% | 86.4% | 68.2% | 80.7% | 89.5% | 83.3% | 77.8%
CCCCN1C(=O)/C(=c2\sc3n(c2=O)C2C(NN=3)N(CC)C(=O)N2CC)c2cc(Cl)ccc21 (stereo not given) | 25.3% | 73.9% | 58.3% | 77% | 75.4% | 62.3% | 59.4% | 89.4% | 70.3% | 43.9%
O=C(N/N=C/c1ccc([N+](=O)[O-])o1)c1[nH]c2ccc(Br)cc2c1-c1ccccc1 | 3.51% (active) | 23% | -2.79% (active) | 50.1% | 24.8% | 21.3% | 4.34% (active) | 37.5% | -35.4% (active) | 9.3% (active)
Nc1ncc(-c2ccc3ncnc(N4CCc5cc(F)c(Cl)cc54)c3c2)cc1CO | 7.76% (active) | -25.8% (active) | 17% | -26.6% (active) | 8.31% (active) | -11.5% (active) | -17.8% (active) | 9.34% (active) | -3.69% (active) | 5.51% (active)
COc1cc(OC)c(C2C(Cl)C(=O)N2Nc2ncnc3ccccc23)cc1OC (stereo not given) | 100% | 93.2% | 87.3% | 112% | 99.2% | 102% | 104% | 111% | 88.6% | 101%
C/C(=C(/c1ccc(Cl)cc1)c1ccc(OCCN)cc1)c1ccc(C)cc1 | 90.8% | 101% | 94.4% | 112% | 100% | 98.7% | 93.8% | 104% | 102% | 101%
COc1ccc(N/N=C/c2c(-c3ccc(S(C)(=O)=O)cc3)nc3ccccn23)cc1 | 8.66% (active) | 75.1% | 38.7% | 79.3% | 55.7% | 6.91% (active) | 55.4% | 70.6% | 18.4% | 19.3%
N#Cc1c(-c2ccc(Cl)cc2)nc2c(-c3ccccc3)c(Nc3ccccc3)nn2c1N | 67.3% | 79.9% | 26% | 78.8% | 82.4% | 46% | 80.6% | 105% | 70.1% | 67.2%
Cc1ccc(/C=C/c2nn3c(-c4ccco4)nnc3s2)cc1C | 97.7% | 104% | 94.8% | 112% | 108% | 97% | 99% | 99.2% | 108% | 96%

Structure (SMILES) | growth (K-562 leukemia) | growth (MALME-3M melanoma) | growth (MDA-MB-231 breast) | growth (RXF 393 renal) | growth (SF-268 CNS) | growth (SF-295 CNS) | growth (SF-539 CNS) | growth (UACC-257 melanoma) | growth (M14 melanoma) | growth (HCT-15 colon)
NS(=O)(=O)c1ccc(Nc2nc(SCC(=O)c3ccc(Cl)cc3)nc3ccccc23)cc1 | 84% | 92.8% | 87.9% | 103% | 104% | 95.1% | 88.3% | 102% | 97% | 86.6%
N#Cc1ccc(/C=N/NC(=O)c2[nH]c3ccc(Br)cc3c2-c2ccccc2)s1 | 8.83% (active) | 50.1% | 22.1% | 56% | 30% | 11.7% | 2.47% (active) | 40.9% | 9% (active) | 8.95% (active)
O=C(N/N=C/c1ccc[nH]1)c1[nH]c2ccc(Br)cc2c1-c1ccccc1 | 3.06% (active) | 45.1% | 14% | 53.2% | 25.3% | 7.67% (active) | 14.2% | 30.3% | 13.2% | 9.42% (active)
COc1ccc(-c2nc3ccc(-c4nnc(SCC(=O)Nc5ccc(C(=O)/C=C/c6ccccc6)cc5)o4)cc3[nH]2)cc1OC | 91.6% | 97.1% | 91.2% | 110% | 106% | 94.9% | 83.7% | 110% | 108% | 91.8%
CCOC(=O)c1c(NC(=O)c2cccc(C(F)(F)F)c2)sc2cc(O)ccc12 | 97.3% | 92.4% | 87.1% | 113% | 96.9% | 102% | 89.7% | 108% | 101% | 92.8%
O=C(N/N=C/c1cccs1)c1[nH]c2ccc(Br)cc2c1-c1ccccc1 | 4.72% (active) | 58.2% | 5.46% (active) | 62.8% | 35.3% | 15.9% | 2.22% (active) | 61.2% | 1.81% (active) | 9.74% (active)
CC(=O)Oc1ccccc1C(=O)Nc1cc(C(C)C)ccc1C | 7.45% (active) | -6.69% (active) | 7.22% (active) | -2.41% (active) | 19.8% | 11.3% | 15.6% | -9.44% (active) | 33.2% | 14%
Fc1ccc(-c2nc(C(Cl)Cl)nc3cc(-c4ccccc4)nn23)cc1 | 11.4% | -15% (active) | 11.8% | -70.1% (active) | 24% | 6.38% (active) | 32.8% | 1.45% (active) | -40.7% (active) | 4.01% (active)
N/C(=N\c1nc2c(Br)cccc2s1)C(Br)Br | 3.75% (active) | -36.7% (active) | -9.45% (active) | -51.1% (active) | 49.2% | 11.8% | -28.3% (active) | 51.4% | 10.9% | -27.7% (active)
Nc1c(C(=O)Nc2ccc(Cl)cc2)sc2nc(-c3cnccn3)cc(-c3cccs3)c12 | 40.5% | 91.2% | 72.9% | 61.5% | 47.2% | 59% | 12.2% | 81.5% | 89.2% | 62.5%
COc1ccc(-c2csc(N/N=C/c3c(-c4ccc(S(C)(=O)=O)cc4)nc4ccccn34)n2)cc1 | 98.5% | 118% | 107% | 114% | 110% | 106% | 107% | 112% | 106% | 101%
COc1cc(/C=C/C(=O)c2ccc(Cl)cc2)ccc1Oc1nc(NCCO)nc(N2CCOCC2)n1 | 35.9% | 93.5% | 104% | 97.8% | 97.6% | 101% | 95.9% | 114% | 98.7% | 98.2%
COc1ccc(NC2=CC(=O)C(C)=C(C)C2=O)cc1 | 66.6% | 89.9% | 83.8% | 102% | 101% | 105% | 105% | 45.4% | 95.6% | 89%
CCOC(=O)c1c(Nc2ccccc2)nn2c(N)c(C#N)c(-c3ccccc3)nc12 | 48.5% | 96% | 63.9% | 68.3% | 87.4% | 81.3% | 82.2% | 111% | 89% | 52.4%
CC(C)NC(=O)c1cc(-c2ccc(NC(=O)Nc3ccc(N4CCOCC4)c(C(F)(F)F)c3)cc2)nc2cccnc12 | 24.6% | 68.3% | 48.7% | -9.17% (active) | 77.5% | 1.17% (active) | 20.9% | 94.4% | 73.2% | 68.1%
O=C(Oc1ccc2ccc(=O)oc2c1)c1ccc(Cl)cc1 | 115% | 102% | 103% | 116% | 106% | 101% | 101% | 106% | 107% | 97.9%
CCCSc1nc(Nc2ccc(/C(C)=N\NC(N)=S)cc2)c(C#N)c(-c2ccc(OC)cc2)n1 | 85.1% | 49.2% | 7.95% (active) | 10.8% | 64.5% | 42.2% | 18.7% | 93.7% | 79.5% | 75.7%
COc1ccc(/C=C2\SC(=Nc3cc(C)[nH]n3)NC2=O)cc1 | 101% | 89.6% | 95.4% | 80.7% | 95.8% | 86.3% | 95.8% | 98.7% | 98.1% | 84.2%
CO/N=C1\CCc2c(sc(NC(=O)c3cccc(C(F)(F)F)c3)c2C(N)=O)C1 | 70.1% | 29.4% | 37.7% | -6% (active) | 51.8% | 30.8% | 34.2% | 66% | 47.7% | 64.6%
COC(=O)C(Cc1ccccc1)NS(=O)(=O)/N=C1\NC(=O)NC1=C(Cl)Cl (stereo not given) | 91.8% | 94.8% | 101% | 119% | 82.9% | 99.5% | 54% | 91% | 92.9% | 99.5%
O=C(O)CCCCCN1C(=O)/C(=C/c2ccc(O)c(O)c2)SC1=S | 100% | 97.5% | 91.8% | 124% | 103% | 99.3% | 96% | 108% | 106% | 101%
